Most compounds without a hit are left out; they make up all but 5.4% or so of the library.
JMJD2C inh = human JMJD2C demethylase inhibition; 330,000 tested, 0.069% active; GST-JMJD2C(1-420) H3K9me3 demethylation, DELFIA europium; inhibition, % at 2.35 µM; AID 2099; Q9H3R0;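 active means more than half of a compound's replicate wells show inhibition beyond 50%, single wells judged on their own value; inconclusive means some, but no more than half, of replicates pass 50% inhibition; inactive means no replicate passes 50% inhibition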;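 further: signal counts dimethyl H3K9 product captured on neutravidin plate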
PfM18AAP inh-1 = blocks P. falciparum M18 aspartyl aminopeptidase; recombinant PfM18AAP, H-Glu-NHMec fluorogenic cleavage; inhibition, % at 7.35 µM; 290,000 tested, 1.2% active;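 active means inhibition above the campaign mean inhibition over all tested compounds plus 3 SD, cut at about 28% in these data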
Granule exo inh = lytic granule exocytosis inhibition | TALL-104 LAMP-1 surface exposure, flow cytometry; cells stimulated with thapsigargin and PMA | inhibition, % at 10 µM | 360,000 tested, 0.66% active | AID 651702;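 active means inhibition above about 55%, limit read from the data; inconclusive means no clear call, values can overlap the other calls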
ALR inh = blocks human ALR sulfhydryl oxidase activity; purified ALR, DTT oxidation, H2O2 HRP-luminol luminescence; inhibition, % (no concentration beside the values); 290,000 tested, 3.8% active; AID 485317;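 active means mean replicate inhibition above about 79%, with every replicate also reaching it, limit read from the data; inconclusive means only one of the two criteria met; inactive means mean below limit and not every replicate reaching it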
Target sequence (P55789 whole entry, looked up): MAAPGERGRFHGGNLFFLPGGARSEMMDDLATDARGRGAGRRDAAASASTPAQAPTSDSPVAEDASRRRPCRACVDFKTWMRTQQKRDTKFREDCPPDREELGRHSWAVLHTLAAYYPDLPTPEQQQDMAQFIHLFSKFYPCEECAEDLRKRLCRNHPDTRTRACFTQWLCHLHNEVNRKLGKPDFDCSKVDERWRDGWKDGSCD
MIN6 prolif-1 = induces beta-cell replication in MIN6 cells. 330,000 tested, 0.29% active. proliferation, % at 10 µM. MIN6 cells proliferation, ATPlite luminescence, 48 h; cells starved in 0.2% serum; 100% = growth in 10% serum. AID 2380;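 active means compounds whose signal lies at least 3.5 SD above the mean of all wells on their plate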
SMARCA2 activ = SMARCA2 function activation, primary screen; activation, % at 9.1 µM; MG213 cells, MMTV-luciferase reporter, dexamethasone, overnight; 370,000 tested, 1% active; AID 652017; in the data active means activation above about 7.8%
PfM18AAP inh-2 = confirmation of Plasmodium falciparum M18 aspartyl aminopeptidase inhibitors; shares compounds with PfM18AAP inh-1; AID 2170; recombinant PfM18AAP, H-Glu-NHMec fluorogenic cleavage; 2,400 tested, 28% active; inhibition, % at 7.35 µM;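 active means mean inhibition over replicate wells above the hit cutoff set for the earlier primary screen, cut at about 29% in these data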
CTSL1 counter = Cathepsin L (human) inhibition, confirmation. AID 2178. inhibition, % at 5.96 µM. shares compounds with PfM18AAP inh-1. purified cathepsin L1, Z-Leu-Arg-MCA fluorescence. 2,400 tested, under 10 active;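 active means average inhibition across replicates above the hit cutoff set in the earlier primary screen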
Target sequence (P07711 whole entry, looked up): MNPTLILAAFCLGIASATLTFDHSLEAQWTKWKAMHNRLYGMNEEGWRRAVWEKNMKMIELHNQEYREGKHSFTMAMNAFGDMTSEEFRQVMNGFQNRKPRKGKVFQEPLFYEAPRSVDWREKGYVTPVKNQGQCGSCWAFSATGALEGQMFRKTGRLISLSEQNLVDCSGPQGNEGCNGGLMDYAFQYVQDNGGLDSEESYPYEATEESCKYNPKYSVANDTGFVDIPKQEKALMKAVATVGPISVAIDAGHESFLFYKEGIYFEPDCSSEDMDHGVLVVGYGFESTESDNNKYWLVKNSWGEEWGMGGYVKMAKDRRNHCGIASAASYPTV
MIN6 prolif-2 = MIN6 beta-cell replication induction, confirmed. 920 tested, under 10 active. shares compounds with MIN6 prolif-1. MIN6 beta-cell proliferation, ATPlite luminescence, 48 h; cells kept in 0.2% serum; scaled between 0.2% and 10% serum. proliferation increase, % at 50 µM;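 active means proliferation increase above 40% at any of the four tested concentrations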
Exocytosis CP01 = lytic granule exocytosis inhibition | inhibition, % at 10 µM | shares compounds with Granule exo inh | TALL-104 cells, LAMP-1 externalization, flow cytometry; stimulated with PMA plus thapsigargin | 1,500 tested, 11% active; in the data active means inhibition above about 60%
SMARCA2 act conf = SMARCA2 activation, confirmation screen; shares compounds with SMARCA2 activ; MG213 cells, MMTV-luciferase with dexamethasone, luminescence, overnight; MG213 cells expressing E1A, Rb sequestered; DMSO wells 0%, reference activator 100%; activation, % at 9.1 µM; 3,500 tested, 30% active; AID 652260;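 active means activation above its plate's cutoff, the mean activation of tested wells plus 3 SD, cut at about 7.9% in these data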
GAL4-VP16 Luc = GAL4-VP16 reporter activation counter-screen. shares compounds with SMARCA2 activ. HEK293 GAL4-VP16 pG5luc reporter, luciferase luminescence; scaled: DMSO wells 0%, SAHA wells 100%. activation, % at 9.1 µM. 3,500 tested, 41% active;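 active means activation above the solvent-only control well mean plus 3 SD, averaged across control plates, cut at about 5.2% in these data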
Large screens that a line does not name were inactive (follow-up assays come after a bar, where shown).

CCC(C)(C)n1nnnc1CN(Cc1cc2cc(OC)c(OC)cc2[nH]c1=O)C1CCCC1	PfM18AAP inh-1 33, MIN6 prolif-1 7.2 | PfM18AAP inh-2 inactive | CTSL1 counter inactive | MIN6 prolif-2 inactive
O=C(Nc1nc(=O)c2ccccc2s1)c1ccccc1	PfM18AAP inh-1 43, SMARCA2 activ 24 | PfM18AAP inh-2 inactive | CTSL1 counter inactive | SMARCA2 act conf inactive | GAL4-VP16 Luc 9.6
O=C(C1CCCN(Cc2ccc3c(c2)OCO3)C1)N1CCCC1 (configuration not stated)	none
CCOc1ccccc1NC(=O)C(=O)/C=C(\O)c1cc(OC)ccc1OC	none
CC(C)(C)c1ccc(-c2noc(CCC(N)=O)n2)cc1	none
COc1ccc(NC(=S)NNc2ccc(S(=O)(=O)Nc3ccccc3C(=O)O)cc2[N+](=O)[O-])cc1	PfM18AAP inh-1 64, ALR inh 99 | PfM18AAP inh-2 42 | CTSL1 counter inactive
COc1cc(/C=C2\CC/C(=C\c3cc(OC)c(O)c(OC)c3)C2=O)cc(OC)c1O	PfM18AAP inh-1 51, SMARCA2 activ 11 | PfM18AAP inh-2 48 | CTSL1 counter inactive | SMARCA2 act conf 34 | GAL4-VP16 Luc inactive
Cc1[nH]nc2c1C(c1ccoc1)C(C#N)=C(N)O2 (configuration not stated)	none (no result: ALR inh)
CNCc1ccccc1Sc1ccc(O)c(O)c1	PfM18AAP inh-1 51, Granule exo inh 82, ALR inh 99 (no result: MIN6 prolif-1) | PfM18AAP inh-2 70 | CTSL1 counter inactive | Exocytosis CP01 inactive
Cc1cccc(-n2c(CNC(=O)Cc3ccccc3)n[nH]c2=S)c1	PfM18AAP inh-1 38 | PfM18AAP inh-2 inactive | CTSL1 counter inactive
Nc1c(C(=O)Nc2ccc(F)cc2)sc(=S)n1-c1ccccc1F	PfM18AAP inh-1 48, SMARCA2 activ 8.4 (no result: ALR inh) | PfM18AAP inh-2 inactive | CTSL1 counter inactive | SMARCA2 act conf inactive | GAL4-VP16 Luc inactive
COc1cc(CCC(=O)OCC(=O)Nc2ccc(F)c(F)c2F)cc(OC)c1OC	none
CCCNC(=O)Cn1sc2nc(C)cc(C)c2c1=O	PfM18AAP inh-1 58, Granule exo inh 58 | PfM18AAP inh-2 30 | CTSL1 counter inactive | Exocytosis CP01 103
C=C1[C@@H](C)CN[C@@H]1CCO	none (no result: JMJD2C inh, PfM18AAP inh-1, Granule exo inh, ALR inh, MIN6 prolif-1)
Cc1ccc(C(c2sc3ncnn3c2O)N2CCC(C)CC2)cc1 (configuration not stated)	PfM18AAP inh-1 56, ALR inh inconclusive, MIN6 prolif-1 12 | PfM18AAP inh-2 inactive | CTSL1 counter inactive | MIN6 prolif-2 inactive
CC(=O)Cn1cnc2c(sc3nc(C)cc(C)c32)c1=O	none
COC(=O)c1cc2c(c3c4cc(F)ccc4n(S(=O)(=O)c4cccc(C)c4)c13)C(=O)N(Cc1ccc(N(C)C)cc1)C2	none (no result: JMJD2C inh, PfM18AAP inh-1, Granule exo inh, ALR inh, MIN6 prolif-1)
Cc1ccc(C(c2sc3nc(C)nn3c2O)N2CCOCC2)cc1 (configuration not stated)	none
CC1(C)CC(=O)c2c(oc3cc(O)c(O)cc23)C1	PfM18AAP inh-1 83 | PfM18AAP inh-2 73 | CTSL1 counter inactive
CC(C)CCNC(=S)Nc1ccccn1	PfM18AAP inh-1 33, ALR inh 91 | PfM18AAP inh-2 inactive | CTSL1 counter inactive
COc1cccc(NC(=O)c2sc3nc(N4CCOCC4)c4c(c3c2N)CCCC4)c1	PfM18AAP inh-1 50, Granule exo inh 69 | PfM18AAP inh-2 inactive | CTSL1 counter inactive | Exocytosis CP01 inactive
COc1cc(CC(=O)Nc2nc(-c3ccccc3)c(C(C)=O)s2)cc(OC)c1OC	none
COc1cc(/C=C(\C#N)C(=O)NCCc2ccccc2)cc(OC)c1O	none
CCCCNC(=O)c1nc(C2CCN(S(=O)(=O)c3c(OC)cccc3OC)CC2)oc1-c1ccccc1	none (no result: JMJD2C inh, PfM18AAP inh-1, ALR inh, MIN6 prolif-1)
Oc1ccc(CCNc2c3ccccc3nc3ccccc23)cc1O	PfM18AAP inh-1 74, ALR inh 99, SMARCA2 activ 8.4 | PfM18AAP inh-2 64 | CTSL1 counter inactive | SMARCA2 act conf 25 | GAL4-VP16 Luc inactive
Cc1cc(O)c(-c2cc(O)c(C)cc2O)cc1O	PfM18AAP inh-1 71, Granule exo inh 102 | PfM18AAP inh-2 51 | CTSL1 counter inactive | Exocytosis CP01 inactive
NS(=O)(=O)c1ccc(NNC(=O)c2cccs2)cc1	PfM18AAP inh-1 55 | PfM18AAP inh-2 36 | CTSL1 counter inactive
O=c1cc(-c2ccc(O)cc2)oc2cc(O)c(C3OC(CO)C(O)C(O)C3O)c(O)c12 (configuration not stated)	PfM18AAP inh-1 44, ALR inh inconclusive, MIN6 prolif-1 9.0 | PfM18AAP inh-2 inactive | CTSL1 counter inactive | MIN6 prolif-2 inactive
CCN1C(=O)/C(=C2/SC(C)=C(C)N2CC)SC1=S	PfM18AAP inh-1 38, ALR inh 97, MIN6 prolif-1 7.5 | PfM18AAP inh-2 inactive | CTSL1 counter inactive | MIN6 prolif-2 inactive
O=C(NNS(=O)(=O)c1ccc(F)cc1)c1ccc2c(c1)OCO2	PfM18AAP inh-1 50 | PfM18AAP inh-2 inactive | CTSL1 counter inactive
Cc1ccc(C)c(NC(=O)c2cc(-c3ccc(Cl)cc3)nc3ccccc23)c1	none (no result: JMJD2C inh, PfM18AAP inh-1, Granule exo inh, ALR inh, MIN6 prolif-1)
COc1ccc(N2C(N)=C(C#N)C(c3ccsc3)C3=C2CCCC3=O)c(OC)c1 (configuration not stated)	PfM18AAP inh-1 35 (no result: ALR inh) | PfM18AAP inh-2 inactive | CTSL1 counter inactive
O=C(CCNC(=O)c1ccc([N+](=O)[O-])cc1)NCCC1=CCCCC1	none (no result: PfM18AAP inh-1)
CCOCCCn1c(=O)c2ccccc2n2c(=S)[nH]nc12	PfM18AAP inh-1 46 (no result: ALR inh) | PfM18AAP inh-2 inactive | CTSL1 counter inactive
